Measured values: publication PMC10668032, “Altered binding affinity of SIX1-Q177R correlates with enhanced WNT5A and WNT pathway effector expression in Wilms tumor”
Over roughly 33,000 sequences, “e-score” has its median near -0.053; the highest 2% begin near 0.38. The sample as a whole holds a higher share of the highest values than the screen did.

target: T1, SIX1 homeodomain (reference allele) (human, UniProt Q15475 108-198); assay: universal protein binding microarray; Universal all-10-mer PBM (8x60K, AMADID 030236), 300 nM GST-tagged protein, Alexa Fluor 488 anti-GST; buffer, salt, pH and temperature not stated (as in Berger); high values mean tight binding; conditions: protein: ivt; tags: N-terminal GST; dsDNA, one strand shown
T1 sequence: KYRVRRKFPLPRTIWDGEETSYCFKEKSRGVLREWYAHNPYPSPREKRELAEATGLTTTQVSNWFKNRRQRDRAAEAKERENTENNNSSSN
How it was run: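 GST-tagged homeodomains were made by in vitro transcription/translation and quantified by anti-GST western blot against a recombinant GST standard curve. They were applied in duplicate at 300 nM final concentration to universal 'all 10-mer' protein binding microarrays (8×60K format). Binding was quantified as 8-mer E-scores with the Universal PBM Analysis Suite.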

Sequence | binding signal
CTGCGATA | 0.342 ± 0.0342 E-score
CGAGGGTA | 0.159 ± 0.0143 E-score
GATCAACA | 0.281 ± 0.0353 E-score
ATCACGCA | 0.203 ± 0.00725 E-score
GGTCGATA | 0.271 ± 0.00805 E-score
AGATACCA | 0.422 ± 0.0101 E-score
ATACCCAT | 0.393 ± 0.00746 E-score
AGATCAAC | 0.264 ± 0.0411 E-score
GACCATGA | 0.216 ± 0.0376 E-score
CTGTATAC | 0.338 ± 0.0175 E-score
CGGTACTC | 0.176 ± 0.0493 E-score
CTATATAC | 0.275 ± 0.0339 E-score
AGGTGTCA | 0.45238 ± 0.000134 E-score
CCCCTTCC | 0.164 ± 0.0967 E-score
ATCCCCTG | 0.3344 ± 0.00285 E-score
ATTGATAG | 0.288 ± 0.0226 E-score
AGGGATCA | 0.4493 ± 0.00351 E-score
AGATCAAT | 0.3827 ± 0.00302 E-score
ACGGTATG | 0.157 ± 0.0316 E-score
AGATACAG | 0.246 ± 0.0181 E-score
CTACCATA | 0.167 ± 0.0746 E-score
ACCGATCA | 0.2912 ± 0.000771 E-score
ATCCCAGG | 0.246 ± 0.0889 E-score
AGGATCAA | 0.352 ± 0.036 E-score
ATGATACG | 0.48 ± 0.01 E-score

Sequence | binding signal
ACACCACA | 0.328 ± 0.0113 E-score
CCCGCGAG | 0.206 ± 0.0166 E-score
AGTTATCC | 0.295 ± 0.00593 E-score
GCGATAGC | 0.165 ± 0.0972 E-score
GTACACGA | 0.165 ± 0.0933 E-score
AAGTATTG | 0.157 ± 0.085 E-score
CTTAGATA | 0.19 ± 0.0471 E-score
ACACCATG | 0.306 ± 0.0191 E-score
AAGATCAC | 0.239 ± 0.0239 E-score
GATACGGA | 0.455 ± 0.00852 E-score
CTACGATC | 0.233 ± 0.0113 E-score
AGGTATTG | 0.29 ± 0.0429 E-score
CACTATCC | 0.295 ± 0.013 E-score
ACCCGTAG | 0.156 ± 0.0429 E-score
TATACGAA | 0.164 ± 0.00791 E-score
TAACCCGA | 0.213 ± 0.0195 E-score
ATCATCTC | 0.371 ± 0.00868 E-score
ACCCTGAT | 0.3 ± 0.0183 E-score
ATCCTTCG | 0.228 ± 0.0545 E-score
ACGTGATA | 0.344 ± 0.0436 E-score
AATATGGA | 0.158 ± 0.0544 E-score
ATCTCAGG | 0.164 ± 0.0156 E-score
CCGATCGC | 0.212 ± 0.0392 E-score
GATCGCGA | 0.3375 ± 0.00196 E-score
ATATAGTC | 0.209 ± 0.0236 E-score

Sequence | binding signal
AAGATATT | 0.214 ± 0.124 E-score
ATACAGCC | 0.225 ± 0.1 E-score
AGTATATA | 0.306 ± 0.0599 E-score
CGGATAAC | 0.339 ± 0.0303 E-score
AAGTATCT | 0.266 ± 0.102 E-score
ATCTGTAC | 0.221 ± 0.0203 E-score
GATACCTA | 0.472 ± 0.0087 E-score
ATTAAACC | 0.174 ± 0.0609 E-score
ATGTATCA | 0.448 ± 0.011 E-score
GATCGTAC | 0.274 ± 0.0438 E-score
GAGCAATA | 0.151 ± 0.0211 E-score
AGTGTATC | 0.43 ± 0.00296 E-score
ACTGTATC | 0.367 ± 0.00948 E-score
CAGATGAG | 0.203 ± 0.0236 E-score
CCACGATC | 0.195 ± 0.0938 E-score
ATAGTATC | 0.426 ± 0.0263 E-score
ACACCGGG | 0.301 ± 0.000651 E-score
ATCCAGTA | 0.242 ± 0.0094 E-score
TAGGCGAA | 0.164 ± 0.00529 E-score
TATCCTAA | 0.238 ± 0.0642 E-score
GATCGATA | 0.408 ± 0.0108 E-score
AGTATAAG | 0.161 ± 0.0893 E-score
ATACATTC | 0.188 ± 0.0482 E-score
TACAGATA | 0.267 ± 0.0119 E-score
ACACCTCA | 0.24 ± 0.0368 E-score

Sequence | binding signal
CTGGATTA | 0.177 ± 0.0302 E-score
ACCCCGTA | 0.209 ± 0.0622 E-score
CATACCAG | 0.171 ± 0.0153 E-score
ACAGTATA | 0.287 ± 0.0542 E-score
CAGTGTCA | 0.249 ± 0.0216 E-score
CGGATCGA | 0.34 ± 0.0821 E-score
ATCACTTA | 0.273 ± 0.0813 E-score
GCCGATCC | 0.352 ± 0.0357 E-score
GGGATCGA | 0.385 ± 0.0533 E-score
GGGATATA | 0.433 ± 0.0145 E-score
ACAACACC | 0.23 ± 0.0178 E-score
CGGGTCTC | 0.187 ± 0.0479 E-score
AAGATCCC | 0.243 ± 0.0194 E-score
ATCCGGAT | 0.446 ± 0.0263 E-score
TAATATAA | 0.257 ± 0.0514 E-score
CTGATATC | 0.465 ± 0.0148 E-score
GATCATGA | 0.273 ± 0.0126 E-score
CCGGATAA | 0.299 ± 0.0306 E-score
AAGGGTAA | 0.173 ± 0.0225 E-score
GACACGTA | 0.211 ± 0.0335 E-score
CATATGAG | 0.19 ± 0.0156 E-score
ATATCATG | 0.458 ± 0.0133 E-score
CCGTCTCA | 0.268 ± 0.0487 E-score
GGATTAAA | 0.231 ± 0.111 E-score
ATCCCGCG | 0.323 ± 0.0328 E-score

Sequence | binding signal
GCTATCGA | 0.253 ± 0.0112 E-score
TATCTGCA | 0.284 ± 0.0307 E-score
AAAATATC | 0.154 ± 0.121 E-score
ATAGTGCA | 0.163 ± 0.0274 E-score
CACGTATA | 0.304 ± 0.0586 E-score
ATCCGAAA | 0.246 ± 0.022 E-score
CGAGACAC | 0.176 ± 0.0324 E-score
ATTATATC | 0.329 ± 0.0838 E-score
GATCTGAC | 0.238 ± 0.00706 E-score
GAGATAGC | 0.161 ± 0.0517 E-score
AGATCATC | 0.344 ± 0.0462 E-score
CTATGATA | 0.394 ± 0.0185 E-score
ATATCAAC | 0.418 ± 0.0449 E-score
CGCGTATA | 0.232 ± 0.0592 E-score
GACCCGGC | 0.183 ± 0.012 E-score
GATTACGC | 0.225 ± 0.0112 E-score
ATGATAAT | 0.168 ± 0.0146 E-score
ATACTTAC | 0.218 ± 0.0954 E-score
AGATTAAT | 0.2 ± 0.0731 E-score
ACCCTATC | 0.346 ± 0.0051 E-score
CGATCATC | 0.3167 ± 0.00296 E-score
ACCCTTCT | 0.224 ± 0.046 E-score
AGATATAA | 0.261 ± 0.0786 E-score
ATCCATTC | 0.287 ± 0.0196 E-score
GCAGATAC | 0.3749 ± 0.000573 E-score

Sequence | binding signal
ACGTATAG | 0.189 ± 0.0603 E-score
TCGATCCA | 0.152 ± 0.142 E-score
CATCTATC | 0.211 ± 0.0124 E-score
ATACCTAG | 0.392 ± 0.0316 E-score
AAAAGTAT | 0.204 ± 0.154 E-score
GTATCACA | 0.476 ± 0.00651 E-score
ATACCTTG | 0.335 ± 0.0223 E-score
GGATCCTA | 0.377 ± 0.0205 E-score
CGAATACC | 0.233 ± 0.0485 E-score
AACGTATC | 0.385 ± 0.067 E-score
CTCAGATC | 0.27 ± 0.00864 E-score
GTGCGATA | 0.36 ± 0.0111 E-score
ATGATAGG | 0.387 ± 0.0153 E-score
GATCTCCA | 0.239 ± 0.0181 E-score
GTGTCCAA | 0.221 ± 0.057 E-score
CTCCGATC | 0.185 ± 0.0542 E-score
GTGAGATA | 0.388 ± 0.0283 E-score
CCCGTATC | 0.469 ± 0.0109 E-score
AAATGATC | 0.321 ± 0.107 E-score
CGTACACC | 0.205 ± 0.0267 E-score
GTAACCCA | 0.169 ± 0.0635 E-score
AGTATATG | 0.207 ± 0.0381 E-score
ACCCCCTA | 0.258 ± 0.0368 E-score
ATCGATAG | 0.2745 ± 0.00192 E-score
ATGATACC | 0.4885 ± 0.000523 E-score

Sequence | binding signal
ACCATATA | 0.274 ± 0.008 E-score
AATGGATC | 0.35 ± 0.00509 E-score
CAGATAGG | 0.245 ± 0.0333 E-score
ATCATCAA | 0.199 ± 0.0117 E-score
AGGGGATA | 0.425 ± 0.000834 E-score
AGGGATGA | 0.176 ± 0.025 E-score
CAGTATCA | 0.465 ± 0.0101 E-score
CAAGTATC | 0.378 ± 0.0659 E-score
AAGATCGG | 0.174 ± 0.064 E-score
CCGTATAC | 0.36 ± 0.00586 E-score
CTAACACC | 0.213 ± 0.0035 E-score
CGGGATCA | 0.417 ± 0.0124 E-score
CGCAGATC | 0.214 ± 0.00241 E-score
CATACCCC | 0.258 ± 0.054 E-score
ACCGATAG | 0.352 ± 0.018 E-score
CCCCATCG | 0.152 ± 0.0278 E-score
ATATCCAC | 0.395 ± 0.0197 E-score
AGATATCT | 0.385 ± 0.082 E-score
ATCTTCAG | 0.153 ± 0.0288 E-score
ATATCGGA | 0.427 ± 0.0311 E-score
CATGGATC | 0.307 ± 0.0322 E-score
GACGTATA | 0.213 ± 0.108 E-score
